Reference: PubChem BioAssay (NCI)
Compounds without any hit were thinned out: in the full panel of roughly 79,000, 15% have a hit. Activity calls are given as the source filed them. Cut-off read from the data, not from the text of the source: active = growth inhibition above about 70%; inactive = the rest.

Assays:
[1] = NCI Yeast Anticancer Drug Screen. Data for the rad50 strain (AID 155);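 note: 0% = growth of vehicle-only cultures of the same strain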; conditions: S. cerevisiae rad50 strain growth inhibition, stronger effect = higher value
Procedure, shortened: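 DNA repair mutant yeast, compound exposure, growth read-out; inhibition is taken relative to vehicle.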

[2] = NCI Yeast Anticancer Drug Screen. Data for the mec2-1 strain (AID 157); conditions: S. cerevisiae mec2-1 strain, stronger effect = higher value
Procedure, shortened: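 mec2-1 yeast strain, carrying an alteration in DNA damage repair or cell cycle control, was exposed to compounds; growth inhibition was measured relative to vehicle-treated controls.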

[3] = NCI Yeast Anticancer Drug Screen. Data for the sgs1 mgt1 strain (AID 161);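 note: 0% = growth of cultures given vehicle only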; conditions: S. cerevisiae sgs1 mgt1 strain, stronger effect = higher value
Procedure, shortened: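 Yeast cells carrying a defined DNA-repair defect were exposed to test compounds. Growth inhibition was measured relative to vehicle-treated controls.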

[4] = NCI Yeast Anticancer Drug Screen. Data for the cln2 rad14 strain (AID 165);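 note: 0% = growth equal to vehicle treated cultures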; conditions: S. cerevisiae cln2 rad14 strain, stronger effect = higher value
Procedure, shortened: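 Yeast carrying cln2 and rad14 alterations (cell cycle control and DNA damage repair) were exposed to compounds. Growth inhibition was measured against vehicle-treated controls.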

[5] = NCI Yeast Anticancer Drug Screen. Data for the bub3 strain (AID 167); conditions: S. cerevisiae bub3 mutant strain, stronger effect = higher value
Procedure, shortened: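 In this screen, a yeast mutant lacking normal mitotic checkpoint function is challenged with compound. Relative growth versus vehicle gives the inhibition value.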

[6] = NCI Yeast Anticancer Drug Screen. Data for the mlh1 rad18 strain (AID 175); conditions: S. cerevisiae mlh1 rad18 strain growth inhibition, stronger effect = higher value
Procedure, shortened: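 Growth inhibition of the yeast strain was measured after compound exposure and expressed relative to vehicle-treated controls. The strain carries defined defects in DNA damage repair.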

[7] = at 5.0 µM (retest, dose inferred, filed as 0.5)
[8] = at 50.0 µM (retest, dose inferred, filed as 5.0)

Measured: growth inhibition

Cc1cc(C)nc(NS(=O)(=O)c2ccc(NC(=O)c3cccnc3Nc3cccc(Cl)c3)cc2)n1
inactive: [1]; [7] -2% | [1]; [8] 33% | [1]; at 50.0 µM 45.9% | [2]; [7] -9% | [2]; [8] 34% | [2]; at 50.0 µM 13.1% | [3]; [7] 6% | [3]; [8] 51% | [3]; at 50.0 µM 54.9% | [4]; [7] -10% | [4]; [8] 35% | [4]; at 50.0 µM 22.1% | [5]; [7] -6% | [5]; [8] 41% | [5]; at 50.0 µM 25.5% | [6]; [7] -1% | [6]; [8] 53%
active: [6]; at 50.0 µM 81.5%

C=C(CN(C)C)C(=O)c1ccccc1Cl
inactive: [1]; [7] -10% | [2]; [7] -15% | [3]; [7] 15% | [4]; [7] -10% | [4]; [8] 25% | [4]; at 50.0 µM 7.9% | [5]; [7] -14% | [6]; [7] 46%
active: [1]; [8] 90% | [1]; at 50.0 µM 90.8% | [2]; [8] 80% | [2]; at 50.0 µM 92.7% | [3]; [8] 95% | [3]; at 50.0 µM 92.5% | [5]; [8] 96% | [5]; at 50.0 µM 70.6% | [6]; [8] 98% | [6]; at 50.0 µM 98.1%

CCN(CC)CCNc1c(O)cc(C)c2sc3ccccc3c(=O)c12
inactive: [1]; [7] 18% | [2]; [7] 10% | [3]; [7] 7% | [4]; [7] 11% | [5]; [7] 3% | [6]; [7] 2%
active: [1]; [8] 95% | [1]; at 50.0 µM 98.5% | [2]; [8] 94% | [2]; at 50.0 µM 99% | [3]; [8] 98% | [3]; at 50.0 µM 98.8% | [4]; [8] 84% | [4]; at 50.0 µM 96.8% | [5]; [8] 84% | [5]; at 50.0 µM 97.2% | [6]; [8] 96% | [6]; at 50.0 µM 98.3%

CCOC(=O)/C(=C/O)c1c[nH]c2ccccc12
active: [1]; [8] 94% | [1]; at 50.0 µM 97.8% | [2]; [8] 95% | [2]; at 50.0 µM 98.3% | [3]; [8] 95% | [3]; at 50.0 µM 96.8% | [4]; [8] 96% | [4]; at 50.0 µM 96% | [5]; [8] 96% | [5]; at 50.0 µM 97.3% | [6]; [8] 96% | [6]; at 50.0 µM 97.7%
inactive: [1]; [7] 0% | [2]; [7] -4% | [3]; [7] -4% | [4]; [7] 1% | [5]; [7] 0% | [6]; [7] 3%

O=S(=O)(Nc1ccccc1)c1ccccc1C#Cc1ccccc1
active: [1]; [8] 91% | [1]; at 50.0 µM 89.8% | [2]; [8] 92% | [2]; at 50.0 µM 79.2% | [3]; [8] 93% | [3]; at 50.0 µM 86.9% | [4]; [8] 92% | [4]; at 50.0 µM 74.3% | [5]; at 50.0 µM 89.8% | [6]; [8] 95% | [6]; at 50.0 µM 91.5%
inactive: [1]; [7] -3% | [2]; [7] -2% | [3]; [7] 10% | [4]; [7] -70% | [5]; [7] 2% | [5]; [8] 64% | [6]; [7] 3%
